The whole screen tested about 53,000 sequences, of which about 3,700 (7%) were called active. This is one part of a sample in which actives are shown more often than they occur. A number with no mark means an inactive call.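 The calls were made as follows: active = gene knockdowns whose robust z-score for IL-1 alpha signal is at least 2 or at most -2, so actives lie on both sides; inactive = the rest.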
assay: Components of the Cytosolic LPS Sensing Pathway: Gene Identification via Genome-wide siRNA Screen; settings: RAW264.7 macrophages, IL-1a HTRF, actives lie on both sides, screened at 100 nM (by protocol), cells primed 5 h with Pam3CSK4 first;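 also: robust z of the log signal after scaling to non-targeting control siRNA wells of the plate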
Method in brief: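 IL-1a HTRF of supernatants after 24 hour LipidA transfection of Pam3CSK4-primed (5 hours) RAW264.7 cells, 48h post-siRNA transfection (100 nM). Scores: percent of plate negative-control median, then log-based robust z-score.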

Row | Sequence | z-score
1 | GGUGAAGGUGAACAAGGACTT against Myh9 | 2.92 (active)
2 | GGGAACAAAAACAUAAAAGTT against Otub2 | -1.17
3 | CCUAGUGAAUCCUCUCGUATT against Eqtn | 0.178
4 | GGUCCAUGCUCUCAUGAGUTT against Batf2 | -1.34
5 | GGAAUACGGAAUCAUGGUUTT against Ift52 | -0.0653
6 | GCCAAACUGCGUCUGAAUGTT against Rras | 0.62
7 | GUCUGGAUAUUUGACACUATT against Tmem60 | -0.637
8 | GGUCUUUAGCAGAGAAAAUTT against Zfp420 | -0.201
9 | GGAGAAUUUAGAGCUACCATT against Atg10 | -1.56
10 | GAAGUCUGUGACCAGUUCCTT against Fgf2os | 0.735
11 | CCUUUAACUUUCUCCUACCTT against Nfkbid | 3.45 (active)
12 | GCGAAUUCGAAAGCUAUGATT against Arhgef10 | -2.19 (active)
13 | GGAAGAAAUGUACAAACUGTT against Spg21 | 1.63
14 | CCGAAUCGUCCUAAACCAATT against Cyp11a1 | 0.284
15 | CCAGCCUUCAAUUGUGGUCTT against Scn1b | 0.672
16 | GGCGGUCUUUAAGAUGCUCTT against Ubl7 | 2.12 (active)
17 | GGCAACUGUUUCUGCUCCGTT against Ap4e1 | -0.746
18 | CGACAUUUUACUAAGAGAUTT against Idnk | -0.895
19 | GGAGAAAAUUGUCAAGAAGTT against Ift122 | -0.824
20 | GGGAAUCCUAGACAUGCUGTT against Nphp4 | -1.91
21 | GGCAGUUUCUUCUUCCAAATT against H1f1 | 2.89 (active)
22 | GGACAAAGGGAUAAUGCUGTT against Aldoc | 0.735

Row | Sequence | z-score
23 | GGACAAGGCAACACAUACCTT against Csnk1a1 | 2.58 (active)
24 | GGAAAAAAAAGUCUUCCUATT against Ttll6 | -0.0777
25 | GGUGAUCGAGGAGAGUCUATT against Oaf | -0.737
26 | GGAGUACUUUGGAAUAGCATT against Frmd4a | -0.467
27 | CGAUUGAUGAAUCUGGUUCTT against Racgap1 | -0.31
28 | GCUCAUGUCUUAUUUGGAUTT against Klhl15 | -0.393
29 | GGCUGAUCCAUUUUCACAATT against Adam6a | -2.77 (active)
30 | GGGCUCUGUGGAAAUCAUGTT against Rnf187 | -0.043
31 | GGCCUCAAGAAUGUAACAGTT against Psmf1 | -1.07
32 | CCAACAUCCUUAAGCGGCUTT against Lonp1 | -0.161
33 | GGAUUCUGCUAGCAGUUCATT against Csn1s2a | -0.477
34 | GCCAUAUCAACUAGUGCAGTT against Siglech | 2.36 (active)
35 | GCACGAAUGCCUUUUUAGATT against Mphosph8 | 0.32
36 | GCUUUCUGAAGUAGCAAAGTT against Nit2 | 0.42
37 | GGCUGACACAAGAUGGCUGTT against Ebpl | 2.41 (active)
38 | GGCAGAAGCAGAUAUUAGATT against Rbmxl1 | 2.23 (active)
39 | GGACAGAUGGAAUAGUGAATT against Klra10 | -0.657
40 | ACGAUAUGUUGACCUUGGCTT against Cyp2c67 | -0.274
41 | GCCGAUGUCAGUGGUUAAATT against Bmx | 0.198
42 | GGAGAAGAUGUCAUCCAGATT against Zfp467 | -0.37
43 | CGUAGACAUGGCCUUUUUUTT against Dipk1c | -0.863
44 | GGAUCACUCUAAUUCAGAUTT against Fcamr | 1.93

Row | Sequence | z-score
45 | GGAUGUGAUGACUCAUUUUTT against Zbtb8os | 0.976
46 | GGAUGCUAGACUAAUACUATT against Slc25a32 | 1.3
47 | CCGGAAACUUCCUACGUGUTT against Cbln1 | -0.424
48 | GGUCUUCAUCUGUCCAACUTT against Tmlhe | -2.09 (active)
49 | GCAGUAAAUGUCCCAUCCGTT against Caskin1 | -1.28
50 | GGUGAUGCCACUAGUGAAGTT against Scx | -0.123
51 | GGACCUUCCUACGAGAAAATT against Tm2d2 | 0.0894
52 | GGUUUGCAAUAAUUUUCCCTT against Cyp2c66 | -0.0991
53 | GCUACUCCCUGCAUAUUAGTT against Slamf9 | -1.48
54 | CCUAAAUCCUGCUAGGCGUTT against Cbln1 | -1.03
55 | GGAAGAUCAUAAUGGACAGTT against Pcsk9 | 6.01 (active)
56 | GCAUUACUAAUCAAAGUGGTT against Abcb1b | -0.78
57 | CCCUACCCAGUUUCAGUUGTT against Phf12 | 0.206
58 | GGUCCCAUUCAGUGUGUGUTT against Cdk10 | 2.98 (active)
59 | GGAACACAACUUCCUGUUCTT against Map11 | 1.05
60 | GGAACAUCCAGUCUCUCACTT against Fbxo31 | 0.244
61 | GGGAGGAAGAAGAAGGUCATT against Atp1b4 | -0.193
62 | GGCUCACACUCCUGUUAAUTT against Fam20c | -1.02
63 | CCACGCUCUCAAGGUAUAGTT against Cyp2d22 | -2.81 (active)
64 | GGCUCCAAUAAAGUGCCUUTT against Elf3 | 1.46
65 | GGAACAUGGCACUUUCGUGTT against Pcdh10 | 0.905
66 | GGAGGAAGAGAUUUUAAACTT against Rps8 | 0.158

Row | Sequence | z-score
67 | GCAUGGCUAUUUAACAUUCTT against Rpl7l1 | 0.171
68 | GCUUUAGGAAAUUUUGUGUTT against Ska3 | -1.05
69 | ACUUCGUAAAAGAGCACAATT against Platr25 | 1.02
70 | CCUACCAAAACGACUAUAUTT against Pnma3 | -1.29
71 | GGAUGAGAAUGGUUAUACUTT against Asz1 | 0.328
72 | CCGGUUGAGUUCACAGAAUTT against Atad3aos | -2.44 (active)
73 | CCCUAGCGGAAAUUGUCAATT against Nono | 0.328
74 | GGCGAUGUGAAAAUCUUAATT against Xpnpep2 | 3.65 (active)
75 | CCACCAUCGGUUGUUAGUUTT against Actg1 | 1.81
76 | GGGAGGACAGUCAUUGGUUTT against Phldb1 | -1.84
77 | GGGUUAAACCACAUAUCCATT against Spata9 | -1.06
78 | GGAGGACGUAUCAUUACAUTT against Twf1 | 1.95
79 | GGCCAAUAAUGUGUUUCGUTT against Cmpk2 | -0.632
80 | GCUUCAAGCCAUCCGAAUATT against Cfap36 | 0.886
81 | GGUACAAUGUUCAUACCAATT against Rab9b | 0.528
82 | CGAAUCCUUAGUUGAAGAATT against Fastkd1 | 1.18
83 | GGCCAUGGAAAAAUCUCAGTT against Dtna | 0.557
84 | GGAUUUCUACAGGGUGUAUTT against Trim8 | -1.19
85 | GGGAUCCAUCCUUAUUGUUTT against Ybx2 | -0.101
86 | GGAAAUAAUUCACUCACCATT against Eya1 | -2.99 (active)
87 | GGCCAACCUGUUCAUCAGCTT against Bdkrb1 | -0.0817
88 | GUACCAGAAGUGAGUUCAGTT against Leap2 | -2.97 (active)

Row | Sequence | z-score
89 | CGACAAGGGUUUUUAUUCUTT against Smcr8 | -0.414
90 | GGAGAUCUCACCGACAUUGTT against Cpt1c | -1.22
91 | GCACUAUCCACAUGCACAUTT against Olfr1281 | 0.469
92 | CGACUACCACACGUGGAAUTT against Hvcn1 | 1.36
93 | GGAAUCAGCAAUGGACCCUTT against Parn | -0.818
94 | GGUCCUACUAUAACCUGCGTT against Gdf3 | -0.103
95 | CGGAAUGAUCACGACCGAUTT against Nsrp1 | 0.133
96 | GGAGGUCCCUUCUUCAGCUTT against Zfp410 | -1.19
97 | GGUGAAACCUGUCAUUCACTT against Dcdc2a | -0.405
98 | CCGGGAAACCAACAAAUCATT against Rbmxl1 | 2.19 (active)
99 | GGAUAUUGGUGGCACUUUATT against Med6 | -0.315
100 | CCAUCUACAAACUUUGGCCTT against Sacs | 0.669
101 | GGAAAUGAGUGAAGAUGAATT against Cdk11b | -0.186
102 | GGUCUUUGAGGAAAGAGGUTT against Hemk1 | -1.59
103 | GGACUUUCUUAACUACACUTT against Slc2a3 | 0.865
104 | GGUCAGUUGAGAUGUUUUUTT against Pag1 | 0.346
105 | CCGUGACGAGCUUGUGGUUTT against Ap3b2 | 0.788
106 | GGAAGUAGAGCUUCAAAUGTT against Cdkl2 | 2.8 (active)
107 | GGGAAAGACUCAAGGUCCUTT against Olfr586 | 0.774

From PubChem BioAssay AID1508600 (Functional Genomics Laboratory (NCATS/FGL), 2020)
